Laboratory results reported in paper PMC7862700, “An all-to-all approach to the identification of sequence-specific readers for epigenetic DNA modifications on cytosine”.

Columns and labels:
Assay in all cases: DAPPL (digital affinity profiling via proximity ligation, sequencing); 10 mM Tris-HCl pH 7.5, 50 mM NaCl, 1 mM DTT, 4% glycerol, room temperature, 30 min; GST-TFs on glutathione beads, 16-mer random dsDNA library, 0.1% formaldehyde crosslink after washing; high values mean tight binding
FLI1 = target: T1, FLI1 (Homo sapiens, UniProt Q01543 1-452); conditions: protein: recombinant; tags: N-terminal GST; dsDNA, one strand shown
T1 sequence: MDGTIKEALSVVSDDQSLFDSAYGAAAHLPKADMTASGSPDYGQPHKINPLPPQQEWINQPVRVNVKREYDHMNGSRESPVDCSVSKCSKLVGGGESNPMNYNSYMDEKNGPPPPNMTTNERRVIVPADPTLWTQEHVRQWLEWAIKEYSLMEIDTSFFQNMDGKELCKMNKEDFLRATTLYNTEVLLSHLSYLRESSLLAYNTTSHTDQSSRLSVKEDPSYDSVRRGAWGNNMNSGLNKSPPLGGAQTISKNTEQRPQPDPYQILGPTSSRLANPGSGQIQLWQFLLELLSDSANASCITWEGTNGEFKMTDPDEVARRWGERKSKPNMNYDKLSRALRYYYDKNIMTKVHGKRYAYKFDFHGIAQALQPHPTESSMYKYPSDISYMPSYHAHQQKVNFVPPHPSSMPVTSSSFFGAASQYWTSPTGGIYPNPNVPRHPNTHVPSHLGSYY
Method in brief: (§1)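 A tag-only sample was pooled with DNA-barcoded human transcription factors that had been expressed in yeast as GST fusions and captured on glutathione beads. The pools were incubated for 30 min at room temperature with 200 nmole of a random double-stranded 16-mer DNA library in Tris/NaCl/DTT/glycerol buffer, then washed, crosslinked with 0.1% formaldehyde, proximity-ligated (BsaI/T4 ligase, 1 h, 37 °C), PCR-amplified and sequenced on an Illumina NextSeq500. Binding signal is each hexamer's read frequency for a factor divided by its frequency for the tag-only sample.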

ELK1 = target: T2, ELK1 (Homo sapiens, UniProt P19419 1-428); conditions: protein: recombinant; tags: N-terminal GST; dsDNA, one strand shown
T2 sequence: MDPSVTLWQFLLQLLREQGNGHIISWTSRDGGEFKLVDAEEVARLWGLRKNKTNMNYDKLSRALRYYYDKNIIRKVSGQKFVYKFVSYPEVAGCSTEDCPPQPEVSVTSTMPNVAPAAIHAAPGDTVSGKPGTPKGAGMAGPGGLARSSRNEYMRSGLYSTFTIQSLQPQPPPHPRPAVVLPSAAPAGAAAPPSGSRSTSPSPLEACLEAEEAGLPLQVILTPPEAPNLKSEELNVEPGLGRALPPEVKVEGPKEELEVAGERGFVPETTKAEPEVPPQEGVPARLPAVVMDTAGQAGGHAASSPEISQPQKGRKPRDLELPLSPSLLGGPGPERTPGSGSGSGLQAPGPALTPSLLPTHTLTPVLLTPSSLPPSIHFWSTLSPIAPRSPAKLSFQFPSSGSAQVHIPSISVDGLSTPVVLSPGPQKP
Method in brief: as §1

GABPA = target: T3, GABPA (Homo sapiens, UniProt Q06546 1-454); conditions: protein: recombinant; tags: N-terminal GST; dsDNA, one strand shown
T3 sequence: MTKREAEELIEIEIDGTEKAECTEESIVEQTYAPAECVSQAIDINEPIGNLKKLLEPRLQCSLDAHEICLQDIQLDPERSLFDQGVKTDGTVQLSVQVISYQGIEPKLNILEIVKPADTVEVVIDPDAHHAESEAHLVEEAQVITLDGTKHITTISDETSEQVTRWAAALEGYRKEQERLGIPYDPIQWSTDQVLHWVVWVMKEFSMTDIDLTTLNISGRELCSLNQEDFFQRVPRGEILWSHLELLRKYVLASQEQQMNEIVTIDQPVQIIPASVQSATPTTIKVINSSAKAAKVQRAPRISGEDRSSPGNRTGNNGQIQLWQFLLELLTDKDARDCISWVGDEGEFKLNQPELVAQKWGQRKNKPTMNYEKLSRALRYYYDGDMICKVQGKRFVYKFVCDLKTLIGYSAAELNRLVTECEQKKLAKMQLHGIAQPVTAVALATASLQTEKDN
Method in brief: as §1

ERG = target: T4, ERG (Homo sapiens, UniProt P11308 1-479); conditions: protein: recombinant; tags: N-terminal GST; dsDNA, one strand shown
T4 sequence: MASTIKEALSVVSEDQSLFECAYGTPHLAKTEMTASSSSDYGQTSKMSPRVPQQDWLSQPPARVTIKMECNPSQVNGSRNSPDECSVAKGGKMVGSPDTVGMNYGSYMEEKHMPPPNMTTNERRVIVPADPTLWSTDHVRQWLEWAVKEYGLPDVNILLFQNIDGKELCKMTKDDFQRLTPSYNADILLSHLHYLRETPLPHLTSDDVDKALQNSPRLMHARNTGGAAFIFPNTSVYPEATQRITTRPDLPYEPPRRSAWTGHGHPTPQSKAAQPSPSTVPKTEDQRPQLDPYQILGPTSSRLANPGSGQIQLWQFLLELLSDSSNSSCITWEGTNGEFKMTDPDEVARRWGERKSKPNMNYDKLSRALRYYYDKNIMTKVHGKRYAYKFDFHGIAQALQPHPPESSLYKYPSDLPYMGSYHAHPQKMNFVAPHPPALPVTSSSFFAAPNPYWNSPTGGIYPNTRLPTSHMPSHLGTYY
Method in brief: as §1

ELF1 = ELF1 (Homo sapiens, UniProt P32519 1-619); conditions: protein: recombinant; tags: N-terminal GST; dsDNA, one strand shown
Method in brief: as §1

EHF = target: T5, EHF (Homo sapiens, UniProt Q9NZC4 1-300); conditions: protein: recombinant; tags: N-terminal GST; dsDNA, one strand shown
T5 sequence: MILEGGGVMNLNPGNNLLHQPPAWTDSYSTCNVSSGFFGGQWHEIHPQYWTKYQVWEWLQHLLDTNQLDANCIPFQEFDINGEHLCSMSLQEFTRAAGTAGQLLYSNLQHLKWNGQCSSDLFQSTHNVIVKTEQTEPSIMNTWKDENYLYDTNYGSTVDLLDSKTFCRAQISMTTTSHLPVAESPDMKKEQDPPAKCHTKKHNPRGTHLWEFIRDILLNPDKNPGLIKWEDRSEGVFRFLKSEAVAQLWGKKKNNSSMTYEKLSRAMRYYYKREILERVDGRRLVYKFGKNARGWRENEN
Method in brief: as §1

SPI1 = SPI1 (Homo sapiens, UniProt P17947 1-270); conditions: protein: recombinant; tags: N-terminal GST; dsDNA, one strand shown
Method in brief: as §1

SPIB = SPIB (Homo sapiens, UniProt Q01892 1-262); conditions: protein: recombinant; tags: N-terminal GST; dsDNA, one strand shown
Method in brief: as §1

ELK3 = target: T6, ELK3 (Homo sapiens, UniProt P41970 1-407); conditions: protein: recombinant; tags: N-terminal GST; dsDNA, one strand shown
T6 sequence: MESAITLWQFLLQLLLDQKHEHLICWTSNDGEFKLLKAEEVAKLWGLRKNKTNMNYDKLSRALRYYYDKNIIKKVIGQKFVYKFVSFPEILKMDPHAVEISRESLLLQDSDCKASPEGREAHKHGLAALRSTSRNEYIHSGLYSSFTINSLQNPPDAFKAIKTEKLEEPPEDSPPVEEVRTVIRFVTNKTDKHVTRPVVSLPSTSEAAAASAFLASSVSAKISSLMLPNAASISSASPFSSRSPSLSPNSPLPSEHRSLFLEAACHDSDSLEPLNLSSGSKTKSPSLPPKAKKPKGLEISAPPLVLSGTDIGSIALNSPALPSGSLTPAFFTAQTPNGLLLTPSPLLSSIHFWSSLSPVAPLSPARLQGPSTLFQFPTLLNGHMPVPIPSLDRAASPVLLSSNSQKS
Method in brief: as §1

FEV = target: T7, FEV (Homo sapiens, UniProt Q99581 1-238); conditions: protein: recombinant; tags: N-terminal GST; dsDNA, one strand shown
T7 sequence: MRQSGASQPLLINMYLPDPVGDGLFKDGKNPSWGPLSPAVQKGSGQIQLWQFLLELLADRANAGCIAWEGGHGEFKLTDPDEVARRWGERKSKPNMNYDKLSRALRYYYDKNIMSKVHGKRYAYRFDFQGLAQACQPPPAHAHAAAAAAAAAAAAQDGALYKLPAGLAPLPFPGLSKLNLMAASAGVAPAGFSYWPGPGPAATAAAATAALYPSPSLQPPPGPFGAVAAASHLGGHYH
Method in brief: as §1

ETV5 = ETV5 (Homo sapiens, UniProt P41161 1-510); conditions: protein: recombinant; tags: N-terminal GST; dsDNA, one strand shown
Method in brief: as §1

HSF1 = HSF1 (Homo sapiens, UniProt Q00613 1-529); conditions: protein: recombinant; tags: N-terminal GST; chain copies: 3; dsDNA, one strand shown
Method in brief: as §1

SPIC = target: T8, SPIC (Homo sapiens, UniProt Q8N5J4 1-248); conditions: protein: recombinant; tags: N-terminal GST; dsDNA, one strand shown
T8 sequence: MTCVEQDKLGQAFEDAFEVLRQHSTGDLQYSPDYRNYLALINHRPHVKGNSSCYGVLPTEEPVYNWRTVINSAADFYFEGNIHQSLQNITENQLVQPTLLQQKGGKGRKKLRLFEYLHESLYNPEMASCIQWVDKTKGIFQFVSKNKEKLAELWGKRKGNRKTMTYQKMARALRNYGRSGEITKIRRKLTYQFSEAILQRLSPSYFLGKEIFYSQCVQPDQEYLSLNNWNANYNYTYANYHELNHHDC
Method in brief: as §1

ELF4 = ELF4 (Homo sapiens, UniProt Q99607 1-663); conditions: protein: recombinant; tags: N-terminal GST; dsDNA, one strand shown
Method in brief: as §1

ELK4 = target: T9, ELK4 (Homo sapiens, UniProt P28324-2 1-405); conditions: protein: recombinant; tags: N-terminal GST; dsDNA, one strand shown
T9 sequence: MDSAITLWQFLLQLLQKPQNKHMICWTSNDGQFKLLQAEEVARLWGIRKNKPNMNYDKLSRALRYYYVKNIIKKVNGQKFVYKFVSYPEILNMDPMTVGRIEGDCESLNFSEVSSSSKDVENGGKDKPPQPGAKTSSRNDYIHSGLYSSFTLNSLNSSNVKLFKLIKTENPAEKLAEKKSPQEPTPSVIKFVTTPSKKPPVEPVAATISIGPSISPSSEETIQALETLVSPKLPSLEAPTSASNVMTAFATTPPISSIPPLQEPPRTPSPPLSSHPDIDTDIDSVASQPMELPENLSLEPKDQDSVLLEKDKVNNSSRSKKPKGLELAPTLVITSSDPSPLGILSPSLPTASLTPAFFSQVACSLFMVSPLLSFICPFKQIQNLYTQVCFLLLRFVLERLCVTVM
Method in brief: as §1

ETV2 = target: T10, ETV2 (Homo sapiens, UniProt O00321 1-342); conditions: protein: recombinant; tags: N-terminal GST; dsDNA, one strand shown
T10 sequence: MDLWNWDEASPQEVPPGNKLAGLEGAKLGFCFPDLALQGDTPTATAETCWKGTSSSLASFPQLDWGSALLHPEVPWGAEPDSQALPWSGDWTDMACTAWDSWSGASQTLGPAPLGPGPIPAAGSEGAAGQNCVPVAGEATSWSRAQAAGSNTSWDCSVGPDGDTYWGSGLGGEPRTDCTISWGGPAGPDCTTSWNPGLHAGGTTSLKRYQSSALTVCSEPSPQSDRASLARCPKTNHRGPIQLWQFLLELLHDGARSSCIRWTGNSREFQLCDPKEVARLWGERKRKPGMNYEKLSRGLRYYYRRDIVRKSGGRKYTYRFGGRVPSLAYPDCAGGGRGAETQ
Method in brief: as §1

ELF3 = target: T11, ELF3 (Homo sapiens, UniProt P78545 1-371); conditions: protein: recombinant; tags: N-terminal GST; dsDNA, one strand shown
T11 sequence: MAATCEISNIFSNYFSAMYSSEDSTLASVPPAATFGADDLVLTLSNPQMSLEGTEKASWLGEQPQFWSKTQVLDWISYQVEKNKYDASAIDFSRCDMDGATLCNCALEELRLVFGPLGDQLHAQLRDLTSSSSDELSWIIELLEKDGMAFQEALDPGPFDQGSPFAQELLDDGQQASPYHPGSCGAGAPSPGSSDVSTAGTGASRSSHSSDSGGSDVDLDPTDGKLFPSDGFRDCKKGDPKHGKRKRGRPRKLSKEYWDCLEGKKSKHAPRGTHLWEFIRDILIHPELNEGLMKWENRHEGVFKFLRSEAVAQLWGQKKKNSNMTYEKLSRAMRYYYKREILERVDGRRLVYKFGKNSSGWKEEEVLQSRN
Method in brief: as §1

ETV1 = ETV1 (Homo sapiens, UniProt P50549 1-477); conditions: protein: recombinant; tags: N-terminal GST; dsDNA, one strand shown
Method in brief: as §1

ELF1, sequence (P32519 whole entry): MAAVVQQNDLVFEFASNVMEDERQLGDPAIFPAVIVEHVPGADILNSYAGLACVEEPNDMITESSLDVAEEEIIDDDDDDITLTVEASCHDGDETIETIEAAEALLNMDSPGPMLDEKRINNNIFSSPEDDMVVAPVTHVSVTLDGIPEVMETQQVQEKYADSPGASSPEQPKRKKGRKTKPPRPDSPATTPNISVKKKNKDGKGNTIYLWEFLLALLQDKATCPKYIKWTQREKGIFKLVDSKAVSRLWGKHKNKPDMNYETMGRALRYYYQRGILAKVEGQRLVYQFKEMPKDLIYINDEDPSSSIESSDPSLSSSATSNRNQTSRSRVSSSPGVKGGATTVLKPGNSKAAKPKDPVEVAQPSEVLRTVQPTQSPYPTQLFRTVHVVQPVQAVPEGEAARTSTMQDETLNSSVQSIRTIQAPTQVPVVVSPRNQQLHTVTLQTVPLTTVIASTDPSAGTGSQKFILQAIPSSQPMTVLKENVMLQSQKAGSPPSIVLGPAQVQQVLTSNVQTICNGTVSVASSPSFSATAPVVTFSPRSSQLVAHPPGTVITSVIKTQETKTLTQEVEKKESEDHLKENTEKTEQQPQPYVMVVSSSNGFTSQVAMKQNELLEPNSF
ETV5, sequence (P41161 whole entry): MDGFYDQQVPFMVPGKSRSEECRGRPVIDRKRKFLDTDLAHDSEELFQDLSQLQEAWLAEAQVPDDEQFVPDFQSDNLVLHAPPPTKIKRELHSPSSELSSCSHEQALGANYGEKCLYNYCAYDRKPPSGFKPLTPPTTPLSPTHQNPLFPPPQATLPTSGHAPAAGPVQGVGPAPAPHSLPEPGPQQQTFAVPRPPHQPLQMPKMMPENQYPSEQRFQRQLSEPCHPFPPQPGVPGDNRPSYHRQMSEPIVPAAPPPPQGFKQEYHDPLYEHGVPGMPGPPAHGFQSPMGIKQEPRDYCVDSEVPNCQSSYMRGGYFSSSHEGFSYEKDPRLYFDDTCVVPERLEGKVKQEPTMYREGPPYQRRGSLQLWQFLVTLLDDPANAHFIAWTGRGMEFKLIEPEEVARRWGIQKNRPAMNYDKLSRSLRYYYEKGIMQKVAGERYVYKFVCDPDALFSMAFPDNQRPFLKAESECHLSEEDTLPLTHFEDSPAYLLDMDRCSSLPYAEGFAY
ETV1, sequence (P50549 whole entry): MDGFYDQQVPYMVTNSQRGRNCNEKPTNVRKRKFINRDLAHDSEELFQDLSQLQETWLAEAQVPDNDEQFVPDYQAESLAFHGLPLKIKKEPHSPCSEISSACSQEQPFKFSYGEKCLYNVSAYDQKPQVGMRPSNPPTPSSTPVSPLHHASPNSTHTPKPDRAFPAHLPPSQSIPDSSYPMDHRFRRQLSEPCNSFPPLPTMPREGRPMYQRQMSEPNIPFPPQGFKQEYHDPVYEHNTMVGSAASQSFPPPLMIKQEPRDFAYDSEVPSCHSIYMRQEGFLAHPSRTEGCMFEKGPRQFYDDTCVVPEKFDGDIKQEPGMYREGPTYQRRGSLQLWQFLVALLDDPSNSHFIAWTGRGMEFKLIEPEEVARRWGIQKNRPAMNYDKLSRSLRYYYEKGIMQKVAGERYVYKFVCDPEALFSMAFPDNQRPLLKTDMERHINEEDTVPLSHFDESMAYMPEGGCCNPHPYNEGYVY
ELF4, sequence (Q99607 whole entry): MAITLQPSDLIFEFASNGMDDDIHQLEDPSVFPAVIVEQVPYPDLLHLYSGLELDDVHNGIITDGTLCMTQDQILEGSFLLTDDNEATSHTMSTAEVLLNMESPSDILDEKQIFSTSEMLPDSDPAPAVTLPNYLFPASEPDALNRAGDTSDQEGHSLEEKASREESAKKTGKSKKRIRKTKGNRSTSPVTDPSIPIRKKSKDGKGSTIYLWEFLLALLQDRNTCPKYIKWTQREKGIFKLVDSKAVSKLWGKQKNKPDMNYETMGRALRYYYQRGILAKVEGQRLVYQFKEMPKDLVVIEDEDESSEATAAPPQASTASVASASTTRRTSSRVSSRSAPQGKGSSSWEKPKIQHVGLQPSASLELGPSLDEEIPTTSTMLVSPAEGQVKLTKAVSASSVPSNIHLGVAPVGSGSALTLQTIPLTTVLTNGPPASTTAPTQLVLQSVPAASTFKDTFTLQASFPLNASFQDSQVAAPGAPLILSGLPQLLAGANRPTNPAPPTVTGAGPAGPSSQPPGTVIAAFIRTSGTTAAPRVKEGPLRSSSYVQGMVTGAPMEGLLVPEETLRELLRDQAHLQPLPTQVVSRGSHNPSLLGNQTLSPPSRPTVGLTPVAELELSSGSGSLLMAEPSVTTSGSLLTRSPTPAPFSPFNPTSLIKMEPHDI
HSF1, sequence (Q00613 whole entry): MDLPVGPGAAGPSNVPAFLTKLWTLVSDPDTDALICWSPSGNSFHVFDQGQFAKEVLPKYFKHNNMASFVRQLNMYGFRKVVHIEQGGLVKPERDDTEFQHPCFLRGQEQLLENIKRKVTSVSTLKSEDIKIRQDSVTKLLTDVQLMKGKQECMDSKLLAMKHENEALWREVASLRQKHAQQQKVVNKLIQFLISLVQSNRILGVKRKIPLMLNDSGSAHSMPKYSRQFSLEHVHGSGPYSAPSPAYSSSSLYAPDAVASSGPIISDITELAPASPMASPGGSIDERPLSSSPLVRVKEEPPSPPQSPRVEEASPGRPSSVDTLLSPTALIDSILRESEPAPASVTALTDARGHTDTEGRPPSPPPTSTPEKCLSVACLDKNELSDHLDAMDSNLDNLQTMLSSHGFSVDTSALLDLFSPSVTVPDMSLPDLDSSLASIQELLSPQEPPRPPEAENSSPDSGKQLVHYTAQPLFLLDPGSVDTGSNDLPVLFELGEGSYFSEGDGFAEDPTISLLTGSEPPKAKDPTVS
SPIB, sequence (Q01892 whole entry): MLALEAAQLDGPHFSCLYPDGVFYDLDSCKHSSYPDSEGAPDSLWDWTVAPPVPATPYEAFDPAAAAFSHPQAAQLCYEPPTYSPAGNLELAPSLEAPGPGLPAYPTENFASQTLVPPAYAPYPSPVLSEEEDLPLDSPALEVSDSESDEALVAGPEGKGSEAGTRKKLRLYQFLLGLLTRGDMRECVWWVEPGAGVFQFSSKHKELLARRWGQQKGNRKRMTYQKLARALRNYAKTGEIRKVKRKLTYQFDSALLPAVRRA

Sequence: GAAAAA
- binding signal (FLI1): 1.07 fold enrichment (6-mer frequency, TF over GST control)
- binding signal (ELK1): 1.13 fold enrichment (6-mer frequency, TF over GST control)
- binding signal (GABPA): 1.11 fold enrichment (6-mer frequency, TF over GST control)
- binding signal (ERG): 1.14 fold enrichment (6-mer frequency, TF over GST control)
- binding signal (ELF1): 1.1 fold enrichment (6-mer frequency, TF over GST control)
- binding signal (EHF): 1.2 fold enrichment (6-mer frequency, TF over GST control)
- binding signal (SPI1): 1.21 fold enrichment (6-mer frequency, TF over GST control)
- binding signal (SPIB): 1.18 fold enrichment (6-mer frequency, TF over GST control)
- binding signal (ELK3): 1.21 fold enrichment (6-mer frequency, TF over GST control)
- binding signal (FEV): 1.09 fold enrichment (6-mer frequency, TF over GST control)
- binding signal (ETV5): 1.13 fold enrichment (6-mer frequency, TF over GST control)
- binding signal (HSF1): 1.41 fold enrichment (6-mer frequency, TF over GST control)
- binding signal (SPIC): 1.15 fold enrichment (6-mer frequency, TF over GST control)
- binding signal (ELF4): 1.17 fold enrichment (6-mer frequency, TF over GST control)
- binding signal (ELK4): 1.09 fold enrichment (6-mer frequency, TF over GST control)
- binding signal (ETV2): 1.15 fold enrichment (6-mer frequency, TF over GST control)
- binding signal (ELF3): 1.2 fold enrichment (6-mer frequency, TF over GST control)
- binding signal (ETV1): 1.09 fold enrichment (6-mer frequency, TF over GST control)
